Data reported in PubChem BioAssay (NCATS).
Several values for one entry are separate records, joined by “and”; a condition that tells them apart may be missing. Equal values may be shown once. Results filed as inconclusive are left out. Where a call stands in place of a potency, no number is given. Some compounds were tested as several samples or in several runs, with calls that do not always agree. Activity calls are given as the source filed them. Unless noted, calls follow the shape of the dose curve; as a rule, active = well fitted curve in the direction sought with a large enough effect; inconclusive = small, poorly fitted or top-dose-only effect, or another doubt; inactive = no such curve, though single readings can be large; an effect the other way counts as inactive or inconclusive.

Experiments:
[1] = test system: Hek293T; assay: Primary qHTS to identify gynecologic anti-cancer compounds using libraries of approved drugs and bioactive compounds (AID 1345084); conditions: Gynecologic cancer cell panel viability, ATPlite luminescence, 48 h, control line for the selectivity index; series mostly up to 57.5 µM; also: nearly all actives have a fitted effect of over 55% in size; also: potency is read from the fitted curve at half-maximal effect
Method in brief: (§1)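 Luminescence from the ATPlite ATP-monitoring reagent indicates viable cell number; lower signal means cytotoxicity. Cells received compound 16 h after seeding and were exposed for 48 h across five concentrations.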

[2] = test system: JEG-3; assay: as above; conditions: Gynecologic cancer cell panel viability, ATPlite luminescence, 48 h; series mostly up to 57.5 µM
Method in brief: as §1

[3] = test system: OV90; assay: as above; conditions: Gynecologic cancer cell panel viability, ATPlite luminescence, 48 h; series mostly up to 57.5 µM
Method in brief: as §1

[4] = test system: PA-1; assay: as above; conditions: Gynecologic cancer cell panel viability, ATPlite luminescence, 48 h; series mostly up to 57.5 µM
Method in brief: as §1

[5] = test system: SKOV3; assay: as above; conditions: Gynecologic cancer cell panel viability, ATPlite luminescence, 48 h; series mostly up to 57.5 µM
Method in brief: as §1

[6] = test system: Tov-21-G; assay: as above; conditions: Gynecologic cancer cell panel viability, ATPlite luminescence, 48 h; series mostly up to 57.5 µM
Method in brief: as §1

[7] = test system: Tov112D; assay: as above; conditions: Gynecologic cancer cell panel viability, ATPlite luminescence, 48 h; series mostly up to 57.5 µM
Method in brief: as §1

[8] = Drug repurposing screens with cells derived from glioblastoma tumor samples (AID 1345199); conditions: GBM patient neurospheres viability, ATP luminescence, 48 h; also: nearly all actives have a fitted effect of over 40% in size; also: potency is read from the fitted curve at half-maximal effect
Method in brief: (§2)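 Four patient lines of CD133+ GBM neurospheres were screened at several concentrations; hits were retested in those lines plus three slower-growing GBM lines, using 48-hour treatment and ATP-based viability.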

[9] = test system: astro; assay: as above; conditions: viability, ATP luminescence, 48 h; series mostly up to 45.9 µM
Method in brief: as §2

[10] = target: Nuclear receptor subfamily 1 group I member 2 (Rattus norvegicus) (UniProt Q9R1A7); assay: qHTS assay for small molecule activators of the rat pregnane X receptor (rPXR) signaling pathway (AID 651751; call rule not given here); conditions: rPXR reporter cells, luciferase (One-Glo), 24 h
[11] = qHTS assay for small molecule activators of the human pregnane X receptor (PXR) signaling pathway (AID 720659; call rule not given here)
[12] = qHTS assay to identify inhibitors of the type 1 interferon - major histocompatibility complex class I in skeletal muscle: Counter screen cell viability and HiBit confirmation (AID 1347412); conditions: iHSKM muscle cells + IFN-b, HiBiT or CellTiter-Glo, 24 h; also: nearly all actives have a fitted effect of over 60% in size; also: potency is read from the fitted curve at half-maximal effect
Method in brief: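 CRISPR HLA-B*08:01-HiBit immortalized human myoblasts (C25cl48) stimulated with 4 ng/ml IFN-beta and compounds (12-point 1:3, top 46 uM final) for 24 h at 37 C. Duplicate plates read by HiBit lytic luminescence or CellTiter Glo ATP.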

[13] = at 45.9 µM (top of the series), tumour line B
[14] = at 45.9 µM (top of the series), tumour line D
[15] = at 46.1 µM (top of the series), tumour line C
[16] = at 46 µM (top of the series), tumour line A

Sequence of Nuclear receptor subfamily 1 group I member 2 (Rattus norvegicus) (Q9R1A7 whole entry, looked up): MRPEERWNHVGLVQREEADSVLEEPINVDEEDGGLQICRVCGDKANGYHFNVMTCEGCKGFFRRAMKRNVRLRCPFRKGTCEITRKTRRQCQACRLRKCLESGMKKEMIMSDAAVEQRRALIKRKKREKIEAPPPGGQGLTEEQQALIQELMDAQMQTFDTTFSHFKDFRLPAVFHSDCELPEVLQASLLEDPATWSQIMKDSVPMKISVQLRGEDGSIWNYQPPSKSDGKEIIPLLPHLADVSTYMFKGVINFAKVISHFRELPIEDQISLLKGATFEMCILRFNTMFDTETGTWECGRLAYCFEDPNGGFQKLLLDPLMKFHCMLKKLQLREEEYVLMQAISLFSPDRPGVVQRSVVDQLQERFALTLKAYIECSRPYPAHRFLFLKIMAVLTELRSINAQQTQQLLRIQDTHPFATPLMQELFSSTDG

Compound	Potency [1]	Potency [2]	Potency [3]	Potency [4]	Potency [5]	Potency [6]	Potency [7]	activity, negative = cell killing [8, 13]	activity, negative = cell killing [8, 14]	Potency [9]	activity, negative = cell killing [8, 15]	max response [10]	outcome [11]	activity change, negative = inhibition ([12]; Viability, at 45.9 µM (top of the series))	activity, negative = cell killing [8, 16]	Potency ([8]; tumour line A)	Potency ([8]; tumour line D)	Potency ([12]; HiBiT)	Potency ([12]; Viability)	Potency ([8]; tumour line B)
C[C@]12C[C@H](O)[C@H]3[C@@H](CCC4=CC(=O)CC[C@@]43C)[C@@H]1CC[C@@H]2C(=O)CO	inactive	inactive	inactive	inactive	inactive	inactive	inactive	-17.6% (inactive)	-22.1% (inactive)	inactive	–	–	–	–	–	–	–	–	–	–
CC1(C)Oc2ccc(C#N)cc2[C@@H](N2CCCC2=O)[C@@H]1O	inactive	inactive	inactive	inactive	inactive	inactive	inactive	–	–	inactive	–	–	–	–	–	–	–	–	–	–
CC(C)(O)c1ccccc1CC[C@@H](SCC1(CC(=O)O)CC1)c1cccc(/C=C/c2ccc3ccc(Cl)cc3n2)c1	inactive	inactive	inactive	inactive	inactive and 35.5 µM (active)	inactive	inactive	–	–	20 µM (active)	–	–	–	–	–	–	–	–	–	–
CCCCC(CC)COC(=O)c1ccccc1O (stereo not drawn)	inactive	inactive	inactive	inactive	inactive	inactive	inactive	-9.83% (inactive)	-3.06% (inactive)	inactive	2.02% (inactive)	2.15% (inactive)	inactive	–	–	–	–	–	–	–
CC(C)(C(=O)O)c1ccc(C(O)CCCN2CCC(C(O)(c3ccccc3)c3ccccc3)CC2)cc1 (stereo not drawn)	inactive	inactive	inactive	inactive	inactive	inactive	inactive	–	–	inactive	–	–	–	–	–	–	–	–	–	–
O=S(=O)(O)c1cc(I)c(O)c2ncccc12	inactive	inactive	inactive	inactive	inactive	inactive	inactive	-21.6% (inactive)	-2.75% (inactive)	inactive	–	–	–	–	–	–	–	–	–	–
COc1ccc2cc1Oc1ccc(cc1)C[C@H]1c3c(cc4c(c3Oc3cc5c(cc3OC)CCN(C)[C@@H]5C2)OCO4)CCN1C	inactive	inactive	10 µM (active) and inactive	28.2 µM (active)	–	inactive	inactive	–	–	–	–	–	–	–	–	–	–	–	–	–
CN(C)CCOC(C)(c1ccccc1)c1ccccn1 (stereo not drawn)	inactive	inactive	inactive	inactive	inactive	inactive	inactive	–	–	inactive	–	2.43% (inactive)	inactive	–	–	–	–	–	–	–
CC(=O)Oc1ccc(C2(c3ccc(OC(C)=O)cc3)C(=O)Nc3ccccc32)cc1	inactive	inactive	8.91 µM (active)	inactive	inactive	–	–	0.963% (inactive) and -11% (inactive)	-19.5% (inactive) and -4.76% (inactive)	–	-13% (inactive) and -13.5% (inactive)	–	–	-23.2% (inactive)	–	–	–	–	–	–
NCC(=O)CCC(=O)O	inactive	inactive	inactive	inactive	inactive	inactive	inactive	–	–	inactive	–	–	–	–	–	–	–	–	–	–
C=Cc1c(C)c2cc3[nH]c(cc4nc(cc5nc(cc1[nH]2)C(C)=C5CCC(=O)O)C(CCC(=O)O)=C4C)c(C)c3C=C	inactive	inactive	inactive	inactive	–	inactive	inactive	-11.3% (inactive)	-20.2% (inactive)	inactive	-7.06% (inactive)	–	–	–	-14% (inactive)	–	–	–	–	–
O=S(=O)(O)NC1CCCCC1	inactive	inactive	inactive	inactive	inactive	inactive	inactive	-10.5% (inactive)	-5.78% (inactive)	inactive	–	1.16% (inactive)	inactive	–	-19.1% (inactive)	–	–	–	–	–
CCN(CC)CCNC(=O)c1c(C)[nH]c(/C=C2\C(=O)Nc3ccc(F)cc32)c1C	inactive	inactive	10 µM (active)	10 µM (active)	8.91 µM (active)	–	inactive	–	–	12.6 µM (active)	3.12% (inactive)	–	–	–	–	11.2 µM (active)	28.2 µM (active)	3.94 µM (active)	7.01 µM (active)	–
CC(O)CN(CCN(CC(C)O)CC(C)O)CC(C)O (stereo not drawn)	inactive	inactive	inactive	inactive	inactive	inactive	inactive	-16.3% (inactive)	3.18% (inactive)	inactive	–	-2.51% (inactive)	inactive	–	-27.7% (inactive)	–	–	–	–	–
Cc1c(O)cccc1C(=O)N[C@@H](CSc1ccccc1)[C@H](O)CN1C[C@H]2CCCC[C@H]2C[C@H]1C(=O)NC(C)(C)C	inactive	inactive	inactive	inactive	–	inactive	inactive	–	–	35.5 µM (active)	0.268% (inactive)	–	–	–	–	6.31 µM (active)	20 µM (active)	–	–	11.2 µM (active)
Cc1cc(CC(=O)O)n(C)c1C(=O)c1ccc(Cl)cc1	inactive	inactive	inactive	inactive	inactive	inactive	inactive	-19.5% (inactive) and -0.106% (inactive)	-15.6% (inactive) and -2.2% (inactive)	inactive	-19.2% (inactive) and -21.6% (inactive)	-6.77% (inactive)	inactive	–	–	–	–	–	–	–
